This is an account of results in PubChem BioAssay.

Calls of active or inactive are those of the source.

Chain of Luciferin 4-monooxygenase (Photinus pyralis) (P08659 whole entry, looked up): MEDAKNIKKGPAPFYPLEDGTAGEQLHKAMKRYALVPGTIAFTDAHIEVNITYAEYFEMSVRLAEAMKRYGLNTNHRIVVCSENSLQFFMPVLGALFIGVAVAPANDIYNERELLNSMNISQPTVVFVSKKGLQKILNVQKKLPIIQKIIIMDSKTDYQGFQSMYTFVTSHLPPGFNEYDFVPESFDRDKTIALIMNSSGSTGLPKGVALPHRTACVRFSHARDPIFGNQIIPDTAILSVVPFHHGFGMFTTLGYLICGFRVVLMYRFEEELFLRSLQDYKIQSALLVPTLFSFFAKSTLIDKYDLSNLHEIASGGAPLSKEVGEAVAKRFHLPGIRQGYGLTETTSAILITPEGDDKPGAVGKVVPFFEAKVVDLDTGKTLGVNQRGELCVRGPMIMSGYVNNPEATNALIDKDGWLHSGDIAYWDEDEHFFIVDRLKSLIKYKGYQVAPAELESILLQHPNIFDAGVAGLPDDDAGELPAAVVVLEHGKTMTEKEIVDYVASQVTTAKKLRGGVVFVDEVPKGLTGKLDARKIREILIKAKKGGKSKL

In one assay the test system is wheat germ agglutinin (Triticum aestivum), Alexa647-labelled. Nature of the assay: wheat germ agglutinin binders on compound microarrays, profiling panel, artefact control for SMM control-protein annotation, biochemical, small-molecule microarray, 635/667 nm fluorescence (AID 1140).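 Also: score merges 667 nm feature emission with signal to noise over triplicate slides.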 The settings on record: WGA-A647 binding, 635 nm fluorescence, higher = more signal.
`COc1ccc(C#Cc2ccc3c(c2)[C@]2(C(=O)N3)[C@H](C(=O)O)[C@H]3C(=O)O[C@H](c4ccccc4)[C@H](c4ccccc4)N3[C@@H]2c2ccc(OCCO)cc2)cc1`: the composite z-score amounted to 1.18.

Take `COCC1=C([C@H](O)CCc2ccccc2)[C@H](CO)[C@@H]2C(=O)N(C)C(=O)[C@@H]2C1`: the composite z-score is -0.368.

In the case of `CC(C)(C)N1CC=CC23O[C@@H]4C=CCCOC(=O)C4[C@H]2C(=O)N(CCCO)[C@@H]3C1=O` (stereo partly drawn), the composite z-score is -1.96.

`O=C1O[C@H](c2ccccc2)[C@H](c2ccccc2)N2[C@H]1[C@@H](C(=O)N1CCCCCCC1)[C@]1(C(=O)Nc3ccccc31)[C@H]2c1ccc(O)cc1` yielded a composite z-score of 1.77.

`COC(=O)[C@]1(Cc2ccccc2CN=[N+]=[N-])N=C(c2ccc(OCCCO)cc2)O[C@@H]1c1ccccc1CN=[N+]=[N-]` yielded a composite z-score of 0.609.

Take `O=C1c2ccccc2[C@](Cc2ccccc2I)(C(=O)NCC(F)(F)F)[C@H](c2ccc(CO)cc2)N1Cc1ccccc1`: the composite z-score came to 0.469.

With `NC(=O)NCC#Cc1ccc2c(c1)[C@]1(C(=O)N2)[C@H](c2ccc(OCCO)cc2)N2[C@H](c3ccccc3)[C@H](c3ccccc3)OC(=O)[C@H]2[C@@H]1C(=O)N1CCCCCCC1`, the composite z-score came out at 1.44.

On to `N#Cc1ccc(NN2C(C(O)c3ccco3)C=CC3C(=O)N(c4ccccc4)C(=O)C32)cc1` (stereo not drawn), for which the composite z-score was 0.754.

The next assay concerns the target Luciferin 4-monooxygenase (Photinus pyralis) (UniProt P08659). Nature of the assay: firefly luciferase enzyme inhibitors, primary screen, biochemical, luminescence, purified enzyme, 2006 set (AID 1141).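 Also: cell-free assay with purified firefly luciferase at 100 ng per well in PBS; test concentration not given here.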 The settings on record: SteadyGlo luminescence, 30 min, higher = more signal, called active from +8 up or from −8 down.
In the case of `CCCCC(O)C1C=CC2C(=O)N(Cc3ccccc3)C(=O)C2N1n1cnnc1` (stereo not drawn), the z-score is 1.48 (inactive).

As to `COCCCNC(=O)[C@@]1(C)c2ccccc2C(=O)N(c2ccc(C)cn2)[C@H]1c1ccc(CO)cc1`, the z-score is 0.522 (inactive).

Consider `CCCC=C(CCC)[C@@H](NS(=O)(=O)c1cccc2cccnc12)c1ccc(C(=O)OC)cc1`, for which the z-score was 2.48 (inactive).

On to `COc1ccccc1CN1C(=O)c2ccccc2[C@](Cc2ccccc2I)(C(=O)NCCN2CCOCC2)[C@@H]1c1ccc(CO)cc1`, for which the z-score was -1.06 (inactive).

Regarding `C=C(COC)/C(=C/C[C@@H](OC(=O)c1ccncc1)c1cccc(OCCO)c1)c1cc(C(=O)OC)ccc1OC`, the z-score is -1.11 (inactive).

As for `C=CCNC(=O)[C@@H]1[C@H]2C(=O)O[C@H](c3ccccc3)[C@H](c3ccccc3)N2[C@H](c2ccc(O)cc2)[C@@]12C(=O)Nc1ccc(C#CCCO)cc12`, the z-score was 1.05 (inactive).

With `COCCCNC(=O)[C@]1(Cc2ccccc2)N=C(c2ccc(OCCCO)cc2)O[C@@H]1c1ccccc1N=[N+]=[N-]`, the z-score was -4.67 (inactive).

As for `COC(=O)C(CC#Cc1ccc2c(c1)[C@]1(C(=O)N2)[C@H](c2ccccc2OCCO)N2[C@H](c3ccccc3)[C@H](c3ccccc3)OC(=O)[C@H]2[C@@H]1C(=O)Nc1nc2ccccc2s1)C(=O)OC`, the z-score is -1.21 (inactive).

In the case of `CCOC(=O)C[C@H]1[C@H](OC(=O)c2cc3ccccc3oc2=O)[C@@H](NC(=O)c2ccc3ccccc3n2)c2cc(OCCCO)ccc2N1C(=O)c1ccc2ccccc2n1`, the z-score is -0.204 (inactive).

Take `NCCCCCCNC(=O)[C@H]1C[C@H]2C(=O)N3CCC[C@H]3C(=O)N2[C@H]1c1ccc(O)cc1`: the z-score was 0.24 (inactive).

Regarding `C=CCOC(=O)[C@@H]1[C@H]2C(=O)O[C@H](c3ccccc3)[C@H](c3ccccc3)N2[C@H](c2ccc(OCCOC(=O)[C@@H]3C[C@@H]4C(=O)N[C@@H](CCCCNC(C)=O)C(=O)N4[C@@H]3c3ccc(O)cc3)cc2)[C@@]12C(=O)Nc1ccc(I)cc12`, the z-score was -0.576 (inactive).

Turning to `COc1ccc([Si](C)(C)[C@@H]2[C@@H](CCO)O[C@]3(C(=O)N(Cc4ccccc4)c4ccc(N5C(=O)COc6ccccc65)cc43)[C@H]2C)cc1`, the z-score was 0.806 (inactive).

With `CN1C(=O)C2C=CC(C(O)c3cccc4ccccc34)N(NC(=O)OC(C)(C)C)C2C1=O` (stereo not drawn), the z-score was 0.216 (inactive).

In the case of `COc1ccc(C(=O)Nc2ccc3c(c2)[C@]2(O[C@@H](CCO)[C@H]([Si](C)(C)c4ccc(OC)cc4)[C@H]2C)C(=O)N3Cc2ccccc2)cc1`, the z-score is -0.777 (inactive).

As to `O=C1c2ccccc2[C@](Cc2ccccc2I)(C(=O)NC2CC2)[C@H](c2ccc(CO)cc2)N1Cc1ccccc1Cl`, the z-score is -0.0487 (inactive).

As for `COC(=O)C(CC#Cc1ccc2c(c1)[C@]1(C(=O)N2)[C@H](c2ccc(O)cc2)N2[C@H](c3ccccc3)[C@H](c3ccccc3)OC(=O)[C@H]2[C@@H]1C(N)=O)C(=O)OC`, the z-score is -0.899 (inactive).

For the compound `CC(C)CNC(=O)[C@@]1(C)c2ccccc2C(=O)N(Cc2ccccc2)[C@H]1c1ccc(CO)cc1`, the z-score is 0.182 (inactive).

On to `COC(=O)C(CC#Cc1ccc2c(c1)[C@]1(C(=O)N2)[C@H](c2ccc(OCCO)cc2)N2[C@H](c3ccccc3)[C@H](c3ccccc3)OC(=O)[C@H]2[C@@H]1C(=O)O)C(=O)OC`, for which the z-score was -3.07 (inactive).

On to `CC(C)C(CO)N1C(=O)[C@@H]2[C@H]3C(=O)OCC=C[C@H]3OC23C=CCN(Cn2nnc4ccccc42)C(=O)[C@@H]13` (stereo partly drawn), for which the z-score is 0.152 (inactive).

As for `O=C1N(Cc2ccccc2)c2ccccc2[C@H]2OC(c3ccc(OCCCO)cc3)=N[C@@]12CCS(=O)(=O)c1ccccc1`, the z-score is -0.202 (inactive).

Consider `CCCNC(=O)[C@@H]1c2ccccc2C(=O)N(CC23CC4CC(CC(C4)C2)C3)[C@H]1c1ccc(CO)cc1`, for which the z-score was 0.411 (inactive).

Take `C=C(C)[C@@H]1CC=C(C(O)C2C=CC3C(=O)N(C4CCCCC4)C(=O)C3N2Nc2ccc(OC)cc2)CC1` (stereo partly drawn): the z-score is -0.392 (inactive).

Turning to `OCCCC1=CC(c2cccs2)N(Cc2cccc(OC(F)(F)F)c2)CC1` (stereo not drawn), the z-score was -0.605 (inactive).

Turning to `Cc1ccccc1C(O)C1C=CC2C(=O)N(Cc3ccccc3)C(=O)C2N1n1cnnc1` (stereo not drawn), the z-score was 1.39 (inactive).

With `COc1ccc([Si](C)(C)[C@H]2[C@H](CCO)O[C@@]3(C(=O)N(Cc4cccc(N5CCOC5=O)c4)c4ccccc43)[C@@H]2C)cc1`, the z-score is -0.0833 (inactive).

In the case of `COCCOC(=O)N1C(=O)[C@@]2(c3cc(C#CC4(O)CCCCCC4)ccc31)[C@H](C(=O)N1CCc3cc(OC)c(OC)cc3C1)[C@H]1C(=O)O[C@H](c3ccccc3)[C@H](c3ccccc3)N1[C@@H]2c1ccccc1OCCO`, the z-score is -1.72 (inactive).

In the case of `CC(=O)NCCCC[C@@H]1NC(=O)[C@H]2C[C@@H](C(=O)NCCCCCN)[C@@H](c3cccc(OCCO)c3)N2C1=O`, the z-score was -0.0548 (inactive).

`COc1ccc(C#Cc2ccc3c(c2)[C@]2(C(=O)N3)[C@H](C(=O)O)[C@H]3C(=O)O[C@H](c4ccccc4)[C@H](c4ccccc4)N3[C@@H]2c2ccc(OCCO)cc2)cc1`: the z-score is -5.18 (inactive).

Regarding `COCC1=C([C@H](O)CCc2ccccc2)[C@H](CO)[C@@H]2C(=O)N(C)C(=O)[C@@H]2C1`, the z-score was -1.08 (inactive).

Consider `CC(C)(C)N1CC=CC23O[C@@H]4C=CCCOC(=O)C4[C@H]2C(=O)N(CCCO)[C@@H]3C1=O` (stereo partly drawn), for which the z-score is -0.0881 (inactive).

Turning to `O=C1O[C@H](c2ccccc2)[C@H](c2ccccc2)N2[C@H]1[C@@H](C(=O)N1CCCCCCC1)[C@]1(C(=O)Nc3ccccc31)[C@H]2c1ccc(O)cc1`, the z-score was -0.809 (inactive).

Consider `COC(=O)[C@]1(Cc2ccccc2CN=[N+]=[N-])N=C(c2ccc(OCCCO)cc2)O[C@@H]1c1ccccc1CN=[N+]=[N-]`, for which the z-score was -1.41 (inactive).

With `O=C1c2ccccc2[C@](Cc2ccccc2I)(C(=O)NCC(F)(F)F)[C@H](c2ccc(CO)cc2)N1Cc1ccccc1`, the z-score is 0.875 (inactive).

For the compound `NC(=O)NCC#Cc1ccc2c(c1)[C@]1(C(=O)N2)[C@H](c2ccc(OCCO)cc2)N2[C@H](c3ccccc3)[C@H](c3ccccc3)OC(=O)[C@H]2[C@@H]1C(=O)N1CCCCCCC1`, the z-score is -0.254 (inactive).

As for `N#Cc1ccc(NN2C(C(O)c3ccco3)C=CC3C(=O)N(c4ccccc4)C(=O)C32)cc1` (stereo not drawn), the z-score was -0.72 (inactive).
